uPA generation: cell surface uPA generation inhibition; 330,000 tested, 0.31% active; Potency, µM (series often up to 38.3 µM), without a hit: at the highest dose activity change, negative = inhibition, usual class: inhibitors; cell surface uPA generation assay, qHTS; active means well fitted inhibition curve with a large enough effect; inconclusive means small, poorly fitted or top-dose-only effect; inactive means no such curve, though single readings can be large or run the other way; tested in mouse RAW 264.7 cells; further: potency means the concentration at half of the fitted maximal effect; nearly all actives have a fitted effect of over 55% in size
HT1080 IDH1KD tx: HT-1080 IDH1 knockdown cell toxicity (counter line); HT-1080 IDH1 knockdown viability, ATP luminescence, 48 h; Potency, µM (doses to about 46.1 µM), for inactives: at the top dose activity, negative = toxicity, actives largely listed as cytotoxic; 360,000 tested, 2% active;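 further: potency means the concentration at half of the fitted maximal effect; 0% = DMSO wells and -100% = cell-free medium wells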
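Assay cells: HT-1080 with IDH1 knockdown, 750 per well, RPMI/5% FBS. Exposure: 48 h at 37 °C following 2 h pre-incubation. Read: CellTiter-Glo luminescence; fitted concentration-response, curve class assigned.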
DT40 TDP1 no CPT: qHTS for Inhibitors of human tyrosyl-DNA phosphodiesterase 1 (TDP1): qHTS in cells in absence of CPT; Potency, µM (series often up to 46.2 µM), without a hit: at the top dose activity change, negative = growth inhibition, actives largely listed as inhibitors; DT40 Tdp1-/- hTDP1 cells, no CPT, ATP luminescence, 48 h; 420,000 tested, 15% active; further: potency means the concentration at half of the fitted maximal effect; nearly all actives have a fitted effect of over 55% in size
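Camptothecin absent (DMSO only). Human TDP1-complemented DT40 knockout cells, 400 cells/well, 37 °C for minimum 48 hr; ATP measured via CellTiter-Glo, 30 min dark incubation, luminescence.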
DT40 TDP1 CPT: DT40-hTDP1 cell growth loss with CPT. chicken DT40 Tdp1-/-;hTDP1 cells + 20 nM CPT, ATP luminescence, 48 h. Potency, µM (highest dose often 46.2 µM), inactives show at the highest dose activity change, negative = growth inhibition, actives largely listed as inhibitors. 420,000 tested, 12% active; further: potency means the concentration at half of the fitted maximal effect; nearly all actives have a fitted effect of over 55% in size
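Cell growth measured by CellTiter-Glo luminescence after a minimum 48 h, 37 C compound exposure with 20 nM CPT in Tdp1-knockout DT40 cells stably expressing hTDP1, seeded 400/well; qHTS titration format.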
IL1B secr inh: inhibitors of inflammasome signaling (IL-1 beta secretion). THP-1 LPS/ATP IL-1B secretion, AlphaLISA, 16 h; hits give low values. activity change, % at 57.5 µM. 360,000 tested, 4.7% active. AID 743279; in the data active means activity change below about -50%; inconclusive means mostly about -30% to -49%
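Secreted IL-1B measured by AlphaLISA bead assay after 16 h compound exposure of THP-1 cells; compounds (final up to 57.5 uM) added 1 h before LPS (250 ng/mL) and ATP (1.25 mM) stimulation; lower signal means less secretion.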
HT1080-NT tox: kills 2HG-producing HT-1080-NT fibrosarcoma cells; HT-1080-NT fibrosarcoma viability, CellTiter-Glo ATP luminescence, 48 h; Potency, µM (highest dose often 46.1 µM), for the others: at the highest dose activity, negative = less viability, most hits filed as cytotoxic; 360,000 tested, 1.6% active;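 further: NT is the 2HG producing partner of a matched IDH1 knockdown line; potency means the concentration at half of the fitted maximal effect; 0% = DMSO-treated cells and -100% = media-only wells without cells; nearly all actives have a fitted effect of over 55% in size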
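Toxicity toward the 2HG-producing NT line was scored as %Activity, normalised to DMSO and no-cell wells, from CellTiter-Glo luminescence after 48 hours' treatment.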
* marks the source's active call; other numbers are inactive results; i = inactive; ? = inconclusive; · = no result given; [ ] = remark or other dose. Compounds with a hit are over-represented: about 19% of the library has one in this group of screens. Unless noted, the call rests on the fitted dose curve; in most records, active means well fitted curve in the direction sought with a large enough effect; inconclusive means small, poorly fitted or top-dose-only effect, or another doubt; inactive means no such curve, though single readings can be large; an effect the other way counts as inactive or inconclusive. Unless noted, on the % scale 0 is the no-effect control and ±100 the full control effect.

SMILES | uPA generation | HT1080 IDH1KD tx | DT40 TDP1 no CPT | DT40 TDP1 CPT | IL1B secr inh | HT1080-NT tox
CC[C@@H]1CC2=C(C(=O)OC(C)(C)O2)[C@H](c2ccc(Cl)cc2)O1 | · | 7.1% | -23.7% | -14.4% | 9.8 | 8.8%
Cc1ccc(NS(=O)(=O)c2c(C)nc3sccn3c2=O)c(C)c1 | -15.8% | 4.9% | -24.5% | -28.6% | 59.8 | 0.3%
CCCc1cc(=O)[nH]c(Nc2ccc(O)cc2C)n1 | · | · | 6.7% | -13.5% | · | ·
O=C(Nc1cccc(Cl)c1)Nc1ccnc(-c2cccnc2)n1 | 26.0% | -9.2% | 20.6µM* | ? | 48.2 | -16.6%
O=C1COc2ccc(S(=O)(=O)CCC(=O)N3CCN(c4cccc(Cl)c4)CC3)cc2N1 | 5.9% | ? | 18.4µM* | 10.3µM* | 41.2 | ?
Cn1c(SCc2cccc3ccccc23)nnc1-c1ccco1 | 1.1% | ? | ? | 13µM* | -17.7 | -25.8%
CCN1C(=O)[C@H]2[C@@H](c3ccc(C(F)(F)F)cc3)N[C@]3(CCCN(Cc4ccc(C)cc4)C3=O)[C@H]2C1=O | · | -5.1% | 16.4µM* | 13µM* | -7.1 | -8.8%
C=CCN1C[C@H](C(=O)N(CCCN(C)C)C(=O)NCC)C[C@@H]2c3cccc4[nH]cc(c34)C[C@H]21 | · | · | -18.2% | -6.5% | · | ·
O=C(Nc1ccccc1N1CCN(C(=O)c2ccccc2)CC1)c1cc2ccccc2o1 | 0.1% | 4.5% | 20.6µM* | ? | 16.7 | 8.0%
O=C(Nc1nnc([C@@H]2C[C@H](O)[C@@H](CO)O2)s1)c1ccc(Oc2ccccc2)cc1 | · | -3.3% | -16.9% | 3.4% | 7.8 | -1.6%
COc1cc(-c2cc(C(=O)OCC(=O)NC3CC3)c3ccccc3n2)cc(OC)c1OC | -2.1% | -11.5% | 18.4µM* | ? | -0.5 | -10.8%
COC(=O)C(c1ccccc1Cl)N1CCc2sccc2C1 (configuration not stated) | · | · | 0.2% | ? | · | ·
O=C(Nc1nnc(S(=O)(=O)N2CCN(c3ccc(F)cc3)CC2)s1)c1ccco1 | 3.5% | 5.6% | ? | 16.4µM* | 6.8 | 1.6%
CCCCn1c(N)c(N(CC)C(=O)C2COc3ccccc3O2)c(=O)[nH]c1=O (configuration not stated) | -2.5% | -10.7% | -9.8% | -13.5% | 8.9 | -4.0%
CCCn1c(SCC(=O)NCCc2ccccc2)nnc1C(C)C | 2.3% | 24.2% | -5.9% | 0.9% | 4.5 | ?
CNc1cc(-c2ccc(CC#N)cc2)ncn1 | · | -19.9% | -7.5% | -1.7% | -17.5 | -2.7%
COc1ccc(NC(=O)CC2C(=O)N(c3cccc(OC)c3)C(=O)N2CCC2=CCCCC2)cc1 (configuration not stated) | · | · | 23.1µM* | ? | · | ·
COc1ccc(C2=NN(C(=O)CSc3ncccn3)C(c3ccc(OC)cc3)C2)cc1 (configuration not stated) | -3.2% | 0.6% | ? | ? | 7.5 | -2.1%
CCOC(=O)N1CCC(NC(=O)c2cc3c(-c4ccccc4F)nn(C)c3s2)CC1 | -13.1% | 9.7% | 8.2µM* | 13µM* | 19.0 | -5.5%
CCOc1cc(CNCCc2ccc(S(N)(=O)=O)cc2)ccc1OCC(=O)NC1CCCCC1 | -6.5% | -24.7% | 23.1µM* | ? | -18.8 | -26.1%
CCOC(=O)c1c(C)[nH]c(C(=O)N(C)CC(=O)Nc2ccc(OCC)c(OCC)c2)c1C | · | 11.4% | ? | -17.1% | -7.0 | 11.2%
CC(C)OCCCn1c(SCC(=O)Nc2ccccc2C(F)(F)F)nc2nccnc2c1=O | -7.3% | 8.5% | 7.7% | 0.8% | 5.1 | 19.6%
COc1ccccc1CN(C)C(=O)c1cc(-c2cc(OC)c(OC)c(OC)c2)nc2ccccc12 | 1.4% | 18.4µM* | 10.3µM* | 23.1µM* | ? | 14.6µM*
CSc1ccc(CCNC(=O)C2CCCN(c3ncnc4c3nc3n4CCCCC3)C2)cc1 (configuration not stated) | -2.8% | -5.7% | ? | ? | -68.6* | -5.4%

Bioassay records as filed in PubChem BioAssay.
